# PubChem BioAssay AID2314 (National Center for Advancing Translational Sciences (NCATS), 2010)
# In all, about 300,000 compounds went through this assay and about 37,000 (12%) were called active. Cut-off read from the data, not from the text of the source: active = max response mostly above about 13% (no sharp cut-off); inactive = mostly below about 14%. Only a selection was taken, and actives are over-represented in it overall.
# Experiment: Cycloheximide Counterscreen for Small Molecule Inhibitors of Shiga Toxin; note: read at 38.3 µM for the half of the compounds with a filed dose; 0% is about no effect
# Conditions: cell reporter, cycloheximide protein synthesis inhibition counterscreen; active compounds read high
row,SMILES,max response
1,O=C(/C=C/c1ccc2c(c1)OCO2)NCc1cn2cc(Cl)ccc2n1,2.11% (inactive)
2,CC(=O)NCC(=O)NC1CCCc2c1cnn2-c1ccccc1F (configuration not stated),5.35% (inactive)
3,COc1ccc(-n2ncc3c2CC(C)(C)CC3NC(=O)CCc2c(C)nn(C)c2C)cc1 (configuration not stated),0.573% (inactive)
4,Cn1c(SCC(=O)N2CCCc3ccccc32)nc2ccccc2c1=O,-3.04% (inactive)
5,CNC(=O)c1sc(NCc2ccccc2OC)nc1C,-3.72% (inactive)
6,CCc1ccc(NC(=O)CN2C(=O)COc3ccc(S(=O)(=O)N4CCCC4)cc32)cc1,-7.9% (inactive)
7,CCOC(=O)C1CCN(C(=O)c2ccccc2N(C)S(=O)(=O)c2ccccc2)CC1,-2.92% (inactive)
8,O=C(c1ccc2ccccc2n1)N1CCN(c2ccccc2Cl)CC1,25.6% (active)
9,Cc1ccccc1NC(=O)Cn1cc(C(=O)C2CC2)c2ccccc21,-4.37% (inactive)
10,Nc1nc(NC(=O)/C=C/c2ccccc2)nn1-c1ccccc1,-0.981% (inactive)
11,COc1ccc(C)cc1-n1nnnc1SCc1nc2ccccc2c(=O)[nH]1,10.3% (inactive)
12,CCOC(=O)N1CCN(S(=O)(=O)c2ccc(-n3cnnn3)cc2)CC1,-0.729% (inactive)
13,CCOC(=O)c1cc(S(=O)(=O)NCCc2ccc(OC)c(OC)c2)cn1C,-2.67% (inactive)
14,O=C(CN1C(=O)COc2ccc(Cl)cc21)N1CCOCC1,-0.636% (inactive)
15,COc1ccc(OC)c(/C(C)=N\NC(=O)c2cc3cc(Cl)ccc3n2C)c1,-5.13% (inactive)
16,CCc1ccccc1NC(=O)/C(=C/c1ccccc1)c1ccccc1,8.5% (inactive)
17,CCc1ccc(NC(=O)COC(=O)c2cccs2)cc1,51.3% (active)
18,COc1cccc(C(=O)Nc2nnc(S(=O)(=O)N3CCCCC3)s2)c1,-1.34% (inactive)
19,O=C(OCc1ccccc1F)c1ccc2c(c1)OCCO2,33% (active)
20,Cc1ccc(NC(=O)C2CC(c3ccc(F)cc3)=NO2)cc1 (configuration not stated),4.66% (inactive)
21,O=S(=O)(Nc1ccccc1Cl)c1cccc2nsnc12,1.19% (inactive)
22,O=C(NCc1ccccc1)[C@H]1C[C@@H]1[C@H](NP(=O)(c1ccccc1)c1ccccc1)c1ccccc1,4.56% (inactive)
23,Cc1ccc2c(c1)N(CC(=O)N1CCC(C)CC1)C(=O)c1cccnc1O2,-1.05% (inactive)
24,Cc1nn(-c2ccccc2)c(Cl)c1C(=O)Nc1ccccc1,24.4% (active)
25,COc1ccc(CCn2c(=N)c(C(=O)NCC3CCCO3)cc3c(=O)n4cccc(C)c4nc32)cc1OC (configuration not stated),-4.64% (inactive)

row,SMILES,max response
1,C=CCOc1nc2c(c(=O)n(C)c(=O)n2C)n1Cc1ccc(Cl)cc1Cl,-2.08% (inactive)
2,CC(=O)N1CC(C)c2scc(C)[n+]2-c2ccccc21 (configuration not stated),-4.21% (inactive)
3,Cc1n[nH]c(=O)nc1N/N=C/c1cccs1,25.7% (active)
4,O=C(C1=C(O)C(=O)N(CCOCCO)C1c1ccccn1)c1cccs1 (configuration not stated),15.5% (active)
5,Cc1cccc(C)c1NC(=O)CS(=O)CC(=O)N1CCN(c2ccccc2)CC1 (configuration not stated),-5.35% (inactive)
6,Cc1ccc(NS(=O)(=O)c2ccc3c(c2)NC(=O)CO3)cc1,-9.63% (inactive)
7,Cc1ccc(C(=O)NNC(=O)c2cc3cc4ccccc4nc3s2)cc1,-2.84% (inactive)
8,O=C(N/N=C/C=C/c1ccco1)c1cccs1,46% (active)
9,Cc1ccc(NC(=O)c2nc[nH]c2C(=O)N[C@@H](CCCCNC(=O)OC(C)(C)C)C(=O)OC(C)(C)C)cc1,-3.36% (inactive)
10,COC(=O)CSc1nccc(-c2cccs2)n1,17% (inactive)
11,COC(=O)c1ccc(S(=O)(=O)NCc2ccccc2)n1C,-1.21% (inactive)
12,COC(=O)C1=C(Nc2ccc(C)cc2)C=C(C)C(C(=O)OC)C1c1ccc(F)cc1 (configuration not stated),10.3% (inactive)
13,COc1ccc(-n2ncc3c(N4CCCc5ccccc54)ncnc32)cc1,44.9% (active)
14,COc1cc(NC(=O)CN(C)S(=O)(=O)c2ccc3nc(C)sc3c2)cc(OC)c1,-1.04% (inactive)
15,O=C(NCc1ccccc1Cl)C1CCN(c2ncnc3c2nc2n3CCCCC2)CC1,17% (inactive)
16,Cc1ccc(OCC(=O)N2CCN(C(=O)c3cccnc3)CC2)cc1,-5.2% (inactive)
17,COc1cccc(NC(=O)CN(C)C(=O)/C=C/c2cc(OC)ccc2OC)c1,-0.59% (inactive)
18,Cc1cc(C)c2c(-c3ccc(F)cc3)c(C#N)c(=O)n(C)c2n1,-4.22% (inactive)
19,CCOC(=O)c1sc(C)c2c1NC(C)(c1cccc3ccccc13)NC2=O (configuration not stated),0.788% (inactive)
20,N#Cc1ccsc1NC(=O)CN1CCN(S(=O)(=O)c2cc(Cl)ccc2Cl)CC1,-2.08% (inactive)
21,O=C(Nc1ccccc1N1CCCCC1)c1cccc(F)c1,3.77% (inactive)
22,Cc1ccc(C)c(NS(=O)(=O)c2cc(Br)cnc2N)c1,-1.97% (inactive)
23,Cc1ccc(/C=N/NC(=O)CSc2nc3ccccc3o2)cc1,38.7% (active)
24,CCc1ccc(NC(=O)C(C)OC(=O)/C=C/c2cccc([N+](=O)[O-])c2)cc1 (configuration not stated),59.2% (active)
25,CCCC(=O)Nc1ccc(C(=O)N/N=C/c2ccc[nH]2)cc1,7.57% (inactive)

row,SMILES,max response
1,CC(=O)Nc1ccc(OCC(=O)NCc2ccc(C)cc2)cc1,7.82% (inactive)
2,NC(=O)C1=C[C@H](c2csc3ccccc23)C[C@H](OCc2ccc(CO)cc2)O1,20.4% (active)
3,CC1Cc2ccccc2N1C(=O)c1cc2sccc2n1Cc1ccccc1 (configuration not stated),10.4% (inactive)
4,O=C(C(=O)N1CCc2ccccc2C1)N1CCc2ccccc2C1,-2.04% (inactive)
5,Cc1ccc(CNCc2ccc3c(c2)OCO3)c(C)c1,0.612% (inactive)
6,C/C(=N\NC(=O)CNc1cccc2ccccc12)c1ccc(Br)s1,-2.1% (inactive)
7,Brc1ccc2ncnc(NCc3cccnc3)c2c1,8.06% (inactive)
8,CC(=O)N(c1ccc2oc(=O)sc2c1)S(=O)(=O)c1ccc(C)cc1,-5.66% (inactive)
9,O=C(NCc1ccco1)/C(=C/c1ccco1)NC(=O)c1ccccc1,-7.97% (inactive)
10,CC(C)c1cc(C(=O)N/N=C/C(Br)=C/c2ccccc2)n[nH]1,14.6% (active)
11,O=C(Nc1ccccc1C(=O)N1CCOCC1)c1ccc(CSc2ccccc2)cc1,-0.894% (inactive)
12,O=C(Nc1cccnc1)c1cccc(S(=O)(=O)N2CCCC2)c1,3.36% (inactive)
13,CC(Oc1ccccc1[N+](=O)[O-])C(=O)N/N=C/c1ccoc1 (configuration not stated),-2.14% (inactive)
14,CC1=C(C(N)=O)C(c2ccc(F)cc2)n2nc(CCCO)nc2N1 (configuration not stated),5.22% (inactive)
15,CCNC(=O)c1cnn(-c2ccccc2)c1-c1ccccc1,-0.397% (inactive)
16,COc1ccc(-c2cc(C(=O)NCCCN3CCOCC3)no2)cc1,2.58% (inactive)
17,S=c1[nH]nc(CSCc2ccc(Cl)cc2Cl)n1-c1ccccc1,-1.69% (inactive)
18,O=C(Nc1nnc(S(=O)(=O)N2CCOCC2)s1)c1cccc(Br)c1,7.79% (inactive)
19,O=C(c1ccc(Cl)cc1)n1cnc2ccccc21,-2.21% (inactive)
20,O=C(N/N=C\C1CC=CCC1)c1ccc(Br)o1 (configuration not stated),29.4% (active)
21,COc1ccc(S(=O)(=O)N2CCN(C(=O)NC3CCCCC3)CC2)cc1,1.04% (inactive)
22,COc1ccc(C(=O)C2CCCN(C(=O)c3cc(C)on3)C2)cc1F (configuration not stated),1.02% (inactive)
23,O=C(O)CCn1c(Cc2ccccc2)nc2ccccc21,-1.08% (inactive)
24,O=c1ccc2cc(S(=O)(=O)Nc3ccccc3F)ccc2o1,-3.48% (inactive)
25,CCCCCCC12CCC(C(=O)O)(CC1)CC2,-3.19% (inactive)

row,SMILES,max response
1,COc1ccc(NC(=O)CCC(=O)Nc2cc(OC)c(NC(=O)c3ccco3)cc2OC)c(OC)c1,-4.97% (inactive)
2,COc1ccc(CCNS(=O)(=O)c2cc3c(cc2C)NC(=O)CO3)cc1OC,-0.971% (inactive)
3,CC(C)(C)[Si](OCC[C@@H]1C[C@@]1(C)[C@@H](NP(=O)(c1ccccc1)c1ccccc1)c1ccccc1)(c1ccccc1)c1ccccc1,-2.22% (inactive)
4,CCn1cc(CN2CCC(C(=O)Nc3cccc(-c4cccc(Cl)c4)c3)CC2)cn1,-10.1% (inactive)
5,Cn1c(NC(=O)c2ccc3c(c2)OCO3)cc(=O)n(C)c1=O,-4.72% (inactive)
6,C/C(CCc1ccccc1)=N\NC(=O)c1ccc(CN2CCOCC2)cc1,6.88% (inactive)
7,Cc1cccc(OCC(=O)Nc2ccc(NC(=O)c3ccco3)c(C)c2)c1,6.82% (inactive)
8,O=C(CN1C(=O)/C(=C/c2ccccc2F)Sc2ccccc21)NCc1cccnc1,8.85% (inactive)
9,COc1ccc2c(c1)C=CC1(O2)N(CCO)c2ccccc2C1(C)C (configuration not stated),26% (active)
10,O=C(CSc1nnnn1C1CCCC1)N1CCCCC1,27% (active)
11,CCCCCCN=C(CC)c1c(O)n(CCCC)c(=O)[nH]c1=O,-2.56% (inactive)
12,Oc1ccc(N=Cc2c(O)ccc3ccccc23)cc1,4.29% (inactive)
13,O=c1c(-c2ccccc2)coc2c(CN3CCOCC3)c(O)ccc12,5.61% (inactive)
14,COc1cccc(C(=O)Nc2ccc(N3CCCC3)cc2)c1,30.8% (active)
15,CCCCOC(=O)CCCc1ccc([N+](=O)[O-])cc1[N+](=O)[O-],-1.18% (inactive)
16,COc1ccc(CNC(=O)CN(Cc2ccc(Cl)cc2)S(C)(=O)=O)cc1,-2.61% (inactive)
17,Cn1nccc1/C=N\NC(=O)c1ccc(Cl)cc1,14.7% (active)
18,CC(=O)c1ccc(N2CCN(C(=O)CCNC(=O)Cn3ccc4ccccc4c3=O)CC2)cc1,-4.48% (inactive)
19,CCOC(=O)C1CN(S(=O)(=O)c2ccc(OC)cc2)c2cc(Cl)ccc2O1 (configuration not stated),-3.3% (inactive)
20,CCOC(=O)c1ccc(CS(=O)c2ccc(Cl)cc2)o1 (configuration not stated),25.3% (active)
21,CN(c1ccc(O)cc1)c1nc(-c2cccnc2)cs1,56.1% (active)
22,CS(=O)(=O)Nc1cccc(C2=NN(S(=O)(=O)c3ccccc3)C(c3cccs3)C2)c1 (configuration not stated),-3.68% (inactive)
